# An excerpt weighted towards active compounds, which were near 1.4% of everything screened.
# S-ASM inh – inhibitors of human secretory acid sphingomyelinase; P17405; AID 504937; 340,000 tested, 0.006% active; Potency, µM (titrated, usually from 57.5 µM), inactives show top-dose activity change, negative = inhibition, hits mostly inhibitors; placental ASM, HMU-PC fluorogenic substrate, 60 min; further: potency means the concentration at half of the fitted maximal effect
# Target sequence (P17405 47-631 limits assumed): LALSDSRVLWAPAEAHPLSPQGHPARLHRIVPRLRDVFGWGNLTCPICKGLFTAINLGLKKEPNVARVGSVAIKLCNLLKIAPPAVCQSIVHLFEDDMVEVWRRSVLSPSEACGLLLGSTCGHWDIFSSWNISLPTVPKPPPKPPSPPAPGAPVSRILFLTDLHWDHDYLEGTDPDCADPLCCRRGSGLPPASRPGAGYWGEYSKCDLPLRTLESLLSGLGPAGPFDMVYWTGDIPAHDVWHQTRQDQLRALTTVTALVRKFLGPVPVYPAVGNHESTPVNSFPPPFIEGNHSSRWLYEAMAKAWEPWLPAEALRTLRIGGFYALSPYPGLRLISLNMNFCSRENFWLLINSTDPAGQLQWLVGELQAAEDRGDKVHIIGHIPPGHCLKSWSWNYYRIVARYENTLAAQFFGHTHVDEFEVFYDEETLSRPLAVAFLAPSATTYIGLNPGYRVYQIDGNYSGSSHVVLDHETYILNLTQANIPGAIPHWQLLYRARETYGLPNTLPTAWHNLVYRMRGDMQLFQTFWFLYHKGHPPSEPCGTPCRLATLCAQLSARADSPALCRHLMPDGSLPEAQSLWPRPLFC
#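 Steps: dispense placental human ASM, pin compound, wait 10 min at room temperature, add HMU-PC0 substrate at 9 uM final, incubate 60 min at 37 °C, add stop solution raising pH to 10, read fluorescence.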
# Vif-APOBEC3G blk – blocks the Vif interaction with human APOBEC3G | Q9HC16 | HeLa A3G-eYFP + Vif (tagged APOBEC3G with the HIV-1 protein that degrades it), YFP fluorescence, overnight | Potency, µM (highest dose often 46.1 µM), inactives show at the highest dose activity, negative = active, hits mostly inhibitors | 410,000 tested, 0.076% active; further: potency means the concentration at half of the fitted maximal effect; on the % scale 0 is the no-effect control and ±100 the full control effect; nearly all actives have a fitted effect of over 60% in size
#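 Read-out is eYFP fluorescence (Ex 488/Em 500-530) from Vif-expressing HeLa A3G-eYFP cells; more signal means A3G escaped Vif-mediated degradation. Cells plated overnight, compound pinned in, incubated overnight at 37 deg C.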
# PTAP TSG101 blk – blocks PTAP/TSG101 interaction to inhibit HIV-1 budding. Potency, µM (series often up to 115 µM), inactives show top-dose activity change, negative = inhibition, actives largely listed as inhibitors. Fluorescence polarization, FITC-PTAP peptide / Tsg101 binding. 340,000 tested, under 10 active; active means well fitted inhibition curve with a large enough effect in the main read-out, with a control signal flat, not every such curve was filed as active; inconclusive means small, poorly fitted or top-dose-only effect, or effect the other way, or a change in a side signal; inactive means no such curve, though single readings can be large or run the other way; further: potency means the concentration at half of the fitted maximal effect; % of control where 0% means no effect
#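 Compounds were pin-transferred onto Tsg101 binding domain (10 uM final) in HEPES pH 7.5 buffer, then FITC-PTAP peptide was added at 50 nM final. After 20 min at RT, polarization reported peptide displacement across a qHTS concentration series.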
# ALOX12 inh – ALOX12 (human) lipoxygenase inhibition. 580,000 tested, 1.1% active. P18054. Potency, µM (titrated, usually from 108 µM), inactives show at the highest dose activity change, negative = inhibition, most hits filed as inhibitors. purified 12hLO, xylenol orange hydroperoxide absorbance; further: potency means the concentration at half of the fitted maximal effect; on the % scale 0 is the no-effect control and ±100 the full control effect
#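 Hydroperoxide product was detected by ferrous iron/xylenol orange as the 573 to 405 nm absorbance ratio. Arachidonic acid at 40 uM (final) was turned over for 30 min at room temperature by 150 nM human 12hLO, pH 7.0 Hepes buffer, after 15 min compound preincubation.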
# Akt phos inh – inhibitors of Akt phosphorylation; Neuro2A IGF-stimulated pAkt S473 HTRF, 20 min; hits give low values; activity change, % for hits at 50 µM; 360,000 tested, 0.32% active; in the data active means activity change below about -80%; inconclusive means mostly about -51% to -80%; further: on the % scale 0 is the no-effect control and ±100 the full control effect
#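 Single-point screen (50 µM final compound) in Neuro2A cells stimulated 20 min with 6 nM IGF at 37 deg C. After lysis, Ser473-phosphorylated Akt read by HTRF (ex 330 nm, em 615/665 nm) as the 665/615 ratio.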
# Vif-APOBEC3F blk – inhibitors of Vif-A3F interaction. 390,000 tested, 0.2% active. Potency, µM (series often up to 46.1 µM), for the others: at the top dose activity, negative = active. AID 602313. HeLa A3F-eYFP + Vif (tagged APOBEC3F with the HIV-1 protein that degrades it), YFP fluorescence increase; further: potency means the concentration at half of the fitted maximal effect; % of control where 0% means no effect; nearly all actives have a fitted effect of over 65% in size
#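 Fluorescence increase (Ex 488/Em 500-530) after overnight compound treatment at 37 deg C flags inhibition of Vif-driven A3F-eYFP loss in stable HeLa A3F-eYFP/Vif cells seeded overnight beforehand.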
# The depositor's hits bear a star; i = inactive; ? = inconclusive; nt = no result given; ! = not active in a repeat; [ ] = dose if it differs, or a comment. Unless noted, the call rests on the fitted dose curve; in most records, active means well fitted curve in the direction sought with a large enough effect; inconclusive means small, poorly fitted or top-dose-only effect, or another doubt; inactive means no such curve, though single readings can be large; an effect the other way counts as inactive or inconclusive.
SMILES,S-ASM inh,Vif-APOBEC3G blk,PTAP TSG101 blk,ALOX12 inh,Akt phos inh,Vif-APOBEC3F blk
CCCN(CCC)Cc1cc(=O)oc2cc(C)c(Cl)cc12,nt,0%,nt,40µM*,i,nt
CCOC(=O)NC1(Nc2cccc(Cl)c2)Oc2ccccc2O1,-3%,-30%,-1%,45µM*,i,-14%
O=C(NCCc1ccco1)C1CCN(S(=O)(=O)c2ccccc2)CC1,nt,nt,nt,2%,nt,nt
COc1ccc(-c2noc(-c3ccc(NCc4ccco4)c([N+](=O)[O-])c3)n2)cc1OC,nt,5%,nt,-12%,nt,1%
CCOC(=O)C1=C(C)NC(C)=C(C(=O)OCC)C1C(=O)OCC(=O)N1CC(C)OC(C)C1 (stereo not drawn),57%,-3%,3%,39%,i,-6%
COCCCNC(=O)c1cc2cc(C)ccc2nc1C,nt,nt,nt,-6%,nt,nt
O=C(NC1CCCc2c1[nH]c1ccccc21)c1cccs1 (stereo not drawn),nt,nt,nt,45µM*,nt,nt
O=c1cc(O)c(-c2ccc(Cl)cc2)c(Cl)[nH]1,-1%,4%,-2%,?,i,-5%
CCN(CC)c1nc2ccccc2nc1C(=O)Nc1cc(F)ccc1F,nt,nt,nt,4%,nt,nt
COc1ccc(C2=CC(c3ccc(C)cc3)n3nnnc3N2)cc1 (stereo not drawn),22%,-17%,-13%,nt,i,1%
Cc1ccc(NC(=O)CSc2ccccc2C(=O)Nc2ccc3c(c2)OCCCO3)cc1,nt,nt,nt,10µM*,nt,nt
CC(C)n1cc(CN2CCOCCNC(=O)CC2)c2ccccc21,nt,nt,nt,104%,nt,nt
CCCn1c(/C=C/c2ccco2)nc2ccccc21,107%,?,1%,?,i,?
S=c1[nH]nc(-c2cc3ccccc3o2)n1Cc1ccccc1,37%,-2%,-2%,45µM*,i,-3%
Cn1nc(C(=O)NCC(C)(c2ccccc2)c2ccccc2)c2ccccc2c1=O,nt,nt,nt,-1%,nt,nt
O=C(NC1CCCC1)C1(c2ccc(F)cc2)CCCC1,nt,nt,nt,25%,nt,nt
CCc1cccc(NC(=S)Nc2cccc3ccccc23)c1,-1%,4%,0%,45µM*,i,?
Cc1ccc(C)c(NC(=S)Nc2ncccc2C)c1,2%,-2%,3%,28µM*,i,?
O=S(=O)(O)c1ccc2c(N=Nc3ccc(S(=O)(=O)O)c4ccccc34)c(O)c(S(=O)(=O)O)cc2c1,nt,5%,nt,nt,nt,nt
Cc1cccc(NC(=O)/C=C/c2ccc([N+](=O)[O-])s2)c1,-6%,?,-2%,-15%,i,7.1µM*
CC(=O)C1=C(C)N(Cc2ccc(Cl)cc2)C(=S)NC1c1cccc(Br)c1 (stereo not drawn),nt,nt,nt,40µM*,nt,nt
CSCSC1=C(C#N)C(c2ccccc2Cl)C(C(C)=O)=C(C)N1 (stereo not drawn),9%,-1%,0%,?,-106%*,-1%
N#Cc1ccccc1NC(=O)c1cc2c(s1)CCCC2,nt,nt,nt,-32%,nt,nt
COCC(C)NC(=O)C1CC(c2cccc(Br)c2)=NO1 (stereo not drawn),8%,0%,-10%,0%,-111%*,-2%
O=C(Nc1ccccc1)N1CCC(c2nn(-c3ccc(Cl)cc3)c(=O)[nH]2)CC1,nt,nt,nt,32µM*,nt,nt
SMILES,S-ASM inh,Vif-APOBEC3G blk,PTAP TSG101 blk,ALOX12 inh,Akt phos inh,Vif-APOBEC3F blk
COc1ccccc1CCNC(=O)CSc1ccccc1C(=O)OCC(=O)C(C)(C)C,nt,nt,nt,-40%,nt,nt
COC(=O)CCS(=O)(=O)c1ccc(Cc2ccc(S(=O)(=O)CCC(=O)OC)cc2)cc1,nt,nt,nt,-34%,nt,nt
O=C(O)CN1C(=O)/C(=C\c2ccccc2OCc2ccc(Cl)cc2Cl)SC1=S,5%,1%,-3%,-42%,i,9%
S=c1nccc(-c2ccccc2)[nH]1,nt,nt,nt,13µM*,nt,nt
O=C(NCc1ccccc1F)c1cccs1,-1%,2%,-6%,12%,i,-19%
COc1cc(OC)c2c(C)c(CC(=O)NCC3(N4CCN(C)CC4)CCCCC3)c(=O)oc2c1,nt,nt,nt,0%,nt,nt
CCOC(=S)N/C(=N\S(=O)(=O)c1ccccc1)c1ccccc1,1%,-7%,-3%,?,i,3%
O=C(Nc1ccc2c(c1)OCO2)c1ccccn1,-2%,2%,0%,5.6µM*,i,5%
O=C(CSc1ccc([N+](=O)[O-])cc1)Nc1cccc(S(=O)(=O)Nc2ccccc2F)c1,-4%,3%,1%,40µM*,i,1%
CC(C)CCC1(C)NC(=O)N(Cc2cc(F)cc3cccnc23)C1=O (stereo not drawn),nt,nt,nt,-32%,nt,nt
Cc1c(CNCc2ccccc2)c(C(=O)O)c(C)n1Cc1ccc(F)cc1Cl,nt,nt,nt,7%,nt,nt
Cc1ccc(C(=O)NNCC(=O)Nc2ccc(Cl)cc2F)cc1,-6%,1%,-4%,16µM*,i,-5%
COC(=O)c1cc(NC(=O)C(C)N(c2ccc(C)c(C)c2)S(C)(=O)=O)ccc1Cl (stereo not drawn),nt,nt,nt,-2%,nt,nt
O=c1cc(-c2ccc([N+](=O)[O-])cc2)nc2cc(-c3ccc(F)cc3)[nH]n12,-3%,-5%,-2%,20µM*,i,2%
CCCCCn1c(CCC(=O)O)nc2c1c(=O)[nH]c(=O)n2CCCC,nt,nt,nt,-8%,nt,nt
COc1ccc(N=Nc2nc3ccc(Br)cc3n2C)cc1,-17%,-5%,-30%,-25%,-106%*,7%
O=C(/C=C/c1ccc(O)c(O)c1)NC(=O)c1ccccc1O,-14%,-5%,-3%,40µM*,i,-6%
CC(c1ccccc1)C1CC(=O)N(c2ccc(C(=O)O)cc2)C1=O (stereo not drawn),5%,1%,-3%,11%,-81%*,-8%
O=S1CCN(c2nc(C3CC3)nc3sc4c(c23)CCCC4)CC1,nt,nt,nt,12%,nt,nt
COc1ccc(NC(=S)NC(=O)Cc2ccccc2)cc1,-7%,-3%,-5%,82%,i,-6%
COc1cc(CNc2ccccc2SC)cc(OC)c1OC,-2%,-8%,-2%,45µM*,i,-21%

# Screening results: PubChem, National Center for Advancing Translational Sciences (NCATS)
